A short description of assay [1]: NCI Yeast Anticancer Drug Screen. Data for the rad50 strain (AID 155).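 Note: 0% = growth of vehicle-only cultures of the same strain.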 The following applies: S. cerevisiae rad50 strain growth inhibition; at 50.0 µM; stronger effect = higher value. A digest of the protocol: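 DNA repair mutant yeast, compound exposure, growth read-out; inhibition is taken relative to vehicle.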
Assay [2] can be described thus: NCI Yeast Anticancer Drug Screen. Data for the mec2-1 strain (AID 157). Particulars: S. cerevisiae mec2-1 strain, at 50.0 µM, stronger effect = higher value. A digest of the protocol:
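Test agents were screened against the mec2-1 yeast strain, with defined DNA repair or cell cycle alteration. Growth was scored as inhibition against vehicle-only controls.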

Assay [3] is described as follows: NCI Yeast Anticancer Drug Screen. Data for the sgs1 mgt1 strain (AID 161).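 Note: 0% = growth of cultures given vehicle only.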 The following applies: S. cerevisiae sgs1 mgt1 strain, at 50.0 µM, stronger effect = higher value. In a few lines:
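Genetically altered yeast, compound exposure, growth inhibition relative to vehicle.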

Assay [4] in a line: NCI Yeast Anticancer Drug Screen. Data for the cln2 rad14 strain (AID 165).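 Note: 0% = growth equal to vehicle treated cultures.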 The following applies: S. cerevisiae cln2 rad14 strain, at 50.0 µM, stronger effect = higher value. A digest of the protocol: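 Growth of compound-exposed yeast (cln2 rad14 genotype) measured and expressed as inhibition relative to vehicle.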
The nature of assay [5]: NCI Yeast Anticancer Drug Screen. Data for the bub3 strain (AID 167). Particulars: S. cerevisiae bub3 mutant strain, at 50.0 µM, stronger effect = higher value. A digest of the protocol: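 In this screen, a yeast mutant lacking normal mitotic checkpoint function is challenged with compound. Relative growth versus vehicle gives the inhibition value.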
The nature of assay [6]: NCI Yeast Anticancer Drug Screen. Data for the mlh1 rad18 strain (AID 175). Particulars: S. cerevisiae mlh1 rad18 strain growth inhibition; at 50.0 µM; stronger effect = higher value. A digest of the protocol:
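In this whole-cell yeast screen, a strain with altered DNA damage repair is challenged with compound, and its growth is measured against matched vehicle-treated controls.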

The structures appear in SMILES notation. About 79,000 compounds went through this panel and 15% of them were active in at least one assay; those are over-represented in the sample as a whole. Values without a mark were called inactive. The source made the active and inactive calls. Cut-off read from the data, not from the text of the source: active = growth inhibition above about 70%; inactive = the rest.

For the compound `Cc1ccc(S(=O)(=O)N2CC(O)C=Cc3ccccc32)cc1` (stereo unspecified), the growth inhibition in assay [1] is 5.4%; in assay [2], -3.1%; in assay [3], -4.45%; in assay [4], 17.5%; in assay [5], 5.15%; in assay [6], 9.85%.
Turning to `NC1CC(=O)N(Cc2ccccc2)C1=O` (stereo unspecified), the growth inhibition in assay [1] was 5.75%; in assay [2], -7.9%; in assay [3], -9.8%; in assay [4] it was -11.6%; in assay [5], -0.25%; in assay [6], 2.4%.
Take `CC(=O)NCCOC(=O)c1ccccc1`: the growth inhibition in assay [1] is 34.5%; in assay [2], 4.75%; in assay [3] it was 16.4%; in assay [4] it was -17.9%; in assay [5], 4.05%; in assay [6] it was 5.9%.
As for `CC(N)/C(N)=N/O` (stereo unspecified), the growth inhibition in assay [1] is 11.2%; in assay [2] it was 4.9%; in assay [3] it was -0.95%; in assay [4], -2.45%; in assay [5] it was 18.4%; in assay [6], 15%.
For the compound `COc1cccc(NC(=O)CC(=O)N2N=C(n3ccc4ccccc43)CC2c2ccccc2)c1` (stereo unspecified), the growth inhibition was -36.3% in assay [1]; -11.4% in assay [2]; -6% in assay [3]; 11.1% in assay [4]; -3.1% in assay [5]; -16.6% in assay [6].
Consider `O=NC1C2CCC(C2)C1N=O.[Co].[c-]1[c-][c-][cH-][c-]1` (stereo unspecified), for which the growth inhibition in assay [1] is 9.4%; in assay [2], 6.45%; in assay [3], 4.7%; in assay [4], 20.4%; in assay [5], 13.6%; in assay [6], 27.9%.
Regarding `Cc1cc2c(C(C)C)c(O)c(O)c(C=NCc3ccc(Br)cc3)c2c(O)c1-c1c(C)cc2c(C(C)C)c(O)c(O)c(C=NCc3ccc(Br)cc3)c2c1O`, the growth inhibition in assay [1] was -5.6%; in assay [2] it was 1.6%; in assay [3] it was 26.6%; in assay [4] it was -22.1%; in assay [5], -9.15%; in assay [6] it was 27.8%.
With `Cc1ccc(O)c2occ(C)c12`, the growth inhibition was 17.7% in assay [1]; 12.1% in assay [2]; 10.5% in assay [3]; 36.9% in assay [4]; -2.8% in assay [5]; 39.5% in assay [6].
Consider `COC1=C(N)C(=O)c2nc(-c3nc(C(=O)O)c(C)c(Br)c3N)ccc2C1=O`, for which the growth inhibition is 89.3% (active) in assay [1]; 92.2% (active) in assay [2]; 84.9% (active) in assay [3]; 89.2% (active) in assay [4]; 80.5% (active) in assay [5]; 92.7% (active) in assay [6].
For the compound `O=C(NCCCCCCNC(=O)Oc1ccccc1F)Oc1ccccc1F`, the growth inhibition in assay [1] is -13.6%; in assay [2] it was -14.5%; in assay [3] it was -6.5%; in assay [4], -0.05%; in assay [5], 6.4%; in assay [6], -20.9%.
Turning to `O=c1c(O)c(-c2cccnc2)oc2ccc(Cl)cc12`, the growth inhibition in assay [1] is -2.1%; in assay [2] it was 17.8%; in assay [3], 12.8%; in assay [4], 21.6%; in assay [5], 16.7%; in assay [6], 0.4%.
In the case of `Cc1ccc(C(=O)CC2=NC3NN(c4ccccc4)C(=O)C3=C2CC(=O)c2ccc(C)cc2)cc1` (stereo unspecified), the growth inhibition was 38% in assay [1]; 2.4% in assay [2]; 4.55% in assay [3]; -13.1% in assay [4]; -9.05% in assay [5]; 45.3% in assay [6].
Consider `COc1ccc(CSC(=S)Nc2ccc(C)c(Cl)c2)cc1`, for which the growth inhibition in assay [1] is 26%; in assay [2], 18.2%; in assay [3] it was 18.6%; in assay [4] it was 10.1%; in assay [5] it was -3.35%; in assay [6], 17.2%.
`COC1/C=C/OC2(C)Oc3c(C)c(OC(C)=O)c4c(c3C2=O)C(=O)C=C(NC(=O)/C(C)=C\C=C\C(C)C(OC(C)=O)C(C)C(O)C(C)C(OC(C)=O)C1C)C4=O` (stereo unspecified): the growth inhibition in assay [1] is 13.6%; in assay [2], 20.7%; in assay [3] it was 26.1%; in assay [4], 21.6%; in assay [5] it was 9.45%; in assay [6], 42.9%.
In the case of `CC(=S)N/C=C/c1c(C(=O)O)cc([N+](=O)[O-])cc1[N+](=O)[O-]`, the growth inhibition is -16.9% in assay [1]; -27.7% in assay [2]; 4.55% in assay [3]; -12.8% in assay [4]; -18.9% in assay [5]; 4.7% in assay [6].
Turning to `NCCS/C=C\C(=O)OCc1ccc(Br)cc1`, the growth inhibition is 31.6% in assay [1]; 4.4% in assay [2]; 9.65% in assay [3]; 6.45% in assay [4]; 19.1% in assay [5]; 54.1% in assay [6].
Regarding `CSc1nc2c(N)ncnc2n1C`, the growth inhibition in assay [1] is 11.4%; in assay [2] it was 1.4%; in assay [3], 9.55%; in assay [4], 27.7%; in assay [5], 8.15%; in assay [6], 36.8%.
Turning to `COc1ccc(CCN=C(C)c2cc(Cl)cc(Cl)c2O)cc1OC`, the growth inhibition in assay [1] was 31.1%; in assay [2], 16.2%; in assay [3], 7%; in assay [4], 19.3%; in assay [5] it was -0.4%; in assay [6], 13.9%.
Regarding `COC(=O)C(=O)C(C(=O)C(=O)Nc1ccc([N+](=O)[O-])cc1)c1nc2ccccc2[nH]c1=O` (stereo unspecified), the growth inhibition in assay [1] is 10.1%; in assay [2], -5.95%; in assay [3], 19.5%; in assay [4], 15.4%; in assay [5], 11.7%; in assay [6], 29.5%.
As to `O=C1CCC(C(Sc2ccccc2)(Sc2ccccc2)Sc2ccccc2)C1` (stereo unspecified), the growth inhibition was -5.05% in assay [1]; -21.7% in assay [2]; -22% in assay [3]; -7.2% in assay [4]; -1.55% in assay [5]; -41.4% in assay [6].
On to `Cc1cn(CCCn2cnc3c(N)ncnc32)c(=O)[nH]c1=O`, for which the growth inhibition in assay [1] is -12.7%; in assay [2] it was -31.6%; in assay [3] it was -9.55%; in assay [4], -6.6%; in assay [5], -31.4%; in assay [6] it was -2.9%.

The values are drawn from PubChem BioAssay (NCI).
